# The supplement of paper PMC7411640
# Where a name gives a salt, the structure may show the parent alone.
# Tested on: MDA-MB-468
# Assay: phospho-S6 immunofluorescence (DAPI-normalised), per-plate z-score; higher = higher phospho-S6 signal (less pathway suppression)
# Details: 24 h
# Experimental: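 GPCR-targeted compound library (MedChemExpress HY-L006) tested on MDA-MB-468 PTEN-null TNBC cells in 384-well plates at 0.1, 1 or 10 uM, combined with vehicle, GDC0941 450 nM or lapatinib 1 uM, for 24 h. Phospho-S6 (S240/244) immunofluorescence normalised to DAPI and expressed as a per-plate z-score; values are the mean of biological triplicates.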
Structure (SMILES),phospho-S6 immunofluorescence (z-score) (co-treatment: GDC0941 450 nM),phospho-S6 immunofluorescence (z-score) (co-treatment: lapatinib 1 uM),phospho-S6 immunofluorescence (z-score) (co-treatment: vehicle)
C[C@H](NC(=O)C(C)(C)Oc1ccc(C(F)(F)F)cn1)[C@@H](Cc1ccc(Cl)cc1)c1cccc(C#N)c1 [Taranabant] (compound 10 µM),-4.19,-2.35,-2.4
O=C(c1ccc(F)cc1)C1CCN(CCn2c(=O)[nH]c3ccccc3c2=O)CC1 [Ketanserin (tartrate)] (compound 10 µM),0.46,-0.54,0.68
O=C(/C=C/c1ccc(Cl)cc1)N1CCC2(CC1)CN(Cc1ccc(Cl)c(Cl)c1)C(=O)O2 (compound 10 µM),-2.76,-2.4,-1.92
CC(=O)OCC(=O)[C@@]1(O)CC[C@H]2[C@@H]3CCC4=CC(=O)CC[C@]4(C)[C@H]3[C@@H](O)C[C@@]21C [Hydrocortisone (acetate)] (compound 10 µM),-0.25,1.4,-0.24
OC(CCN1CCCCC1)(c1ccccc1)C1CC2C=CC1C2 (stereo not given) [Biperiden (Hydrochloride)] (compound 10 µM),-1.68,-0.97,-1.56
NC(N)=Nc1nc(CSCCN/C=N/S(=O)(=O)c2ccc(Br)cc2)cs1 [Ebrotidine] (compound 10 µM),-4.2,-3.36,-1.7
CCCCC(C)(O)C/C=C/[C@H]1[C@H](O)CC(=O)[C@@H]1CCCCCCC(=O)OC (mixture of isomers) [Misoprostol] (compound 10 µM),0.36,0.67,1.59
CNC[C@H](O)c1cccc(O)c1 [(R)-(-)-Phenylephrine (hydrochloride)] (compound 10 µM),0.67,1.18,1.13
Cc1cc2c(s1)Nc1ccccc1N=C2N1CCN(C)CC1 [Olanzapine] (compound 10 µM),0.77,0.3,0.35
CCNC(=O)[C@@H]1CCCN1C(=O)[C@H](CCCNC(=N)N)NC(=O)[C@H](CC(C)C)NC(=O)[C@@H](COC(C)(C)C)NC(=O)[C@H](Cc1ccc(O)cc1)NC(=O)[C@H](CO)NC(=O)[C@H](Cc1c[nH]c2ccccc12)NC(=O)[C@H](Cc1cnc[nH]1)NC(=O)[C@@H]1CCC(=O)N1 [Buserelin (Acetate)] (compound 10 µM),0.78,0.63,0.53
CN(C)CCc1c[nH]c2ccc(Cn3cncn3)cc12 [Rizatriptan (benzoate)] (compound 10 µM),-1.62,0.19,-1.1
CCOc1nc2cccc(C(=O)O)c2n1Cc1ccc(-c2ccccc2-c2nnn[nH]2)cc1 [Candesartan] (compound 10 µM),1,0.32,0.19
CCOc1nc2cccc(C(=O)O)c2n1Cc1ccc(-c2ccccc2-c2noc(=O)[nH]2)cc1 [Azilsartan] (compound 10 µM),-0.76,0.26,-0.54
O=C1O[C@]2(CC[C@H](C(=O)Nc3ccn(-c4ccccc4F)n3)CC2)c2cnccc21 (compound 10 µM),0.73,-0.47,0.3
C[C@H](NC(=O)CNC(=O)c1cccc(Cl)c1)c1ccccc1 (compound 10 µM),0.04,0.45,0.46
CCOC(=O)N[C@@H]1CC[C@@H]2[C@@H](C1)C[C@H]1C(=O)O[C@H](C)[C@H]1[C@H]2/C=C/c1ccc(-c2cccc(F)c2)cn1 [Vorapaxar] (compound 10 µM),-5.92,-11.6,-9.84
CN(C)CCN1C(=O)c2cccc3cc(NC(N)=O)cc(c23)C1=O (compound 10 µM),1.29,7.09,0.12
Cc1cc(O[C@@H](CCC(F)(F)F)c2ccc(C(=O)NCCC(=O)O)cc2)cc(C)c1-c1ccc(C(C)(C)C)cc1 [Adomeglivant] (compound 10 µM),-4.72,-7.2,-6.79
OC[C@H]1O[C@@H](n2cnc3c(N[C@@H]4CCc5ccccc54)ncnc32)[C@H](O)[C@@H]1O (compound 10 µM),1.19,0.89,1.18
COCCCN1CCC(NC(=O)c2cc(Cl)c(N)c3c2OCC3)CC1 [Prucalopride (succinate)] (compound 10 µM),-1.08,-0.3,-1.84
O=C(O[C@@H]1C[C@@H]2C[C@H]3C[C@H](C1)N2CC3=O)c1c[nH]c2ccccc12 [Dolasetron (Mesylate hydrate)] (compound 10 µM),0.52,-0.24,0.62
CN(C)CCC=C1c2ccccc2C=Cc2ccccc21 [Cyclobenzaprine (hydrochloride)] (compound 10 µM),0.8,-0.8,-0.18
COc1ccccc1Oc1c(NS(=O)(=O)c2ccc(C(C)(C)C)cc2)nc(-c2ncccn2)nc1OCCO [Bosentan (hydrate)] (compound 10 µM),0.28,0.22,0.34
CCN1CCCC1CNC(=O)c1cc(S(N)(=O)=O)ccc1OC (stereo not given) [Sulpiride] (compound 10 µM),-0.13,0.19,0.05
CC(CCc1ccccc1)NCC(O)c1ccc(O)c(C(N)=O)c1 (stereo not given) [Labetalol (hydrochloride)] (compound 10 µM),0.84,-0.16,0.83

Structure (SMILES),phospho-S6 immunofluorescence (z-score) (co-treatment: GDC0941 450 nM),phospho-S6 immunofluorescence (z-score) (co-treatment: lapatinib 1 uM),phospho-S6 immunofluorescence (z-score) (co-treatment: vehicle)
NC(=O)c1ccc[n+]([O-])c1 [Nicotinamide N-oxide] (compound 10 µM),0.09,0.22,-0.26
CN/C(=N\CCSCc1nc[nH]c1C)NC#N [Cimetidine] (compound 10 µM),0.86,0.64,-0.63
CCCc1c2oc(C(=O)O)cc(=O)c2cc2c(=O)cc(C(=O)O)n(CC)c12 [Nedocromil] (compound 10 µM),-0.69,-0.48,-1.01
C(=C\c1ccccc1)/CN1CCN(C(c2ccccc2)c2ccccc2)CC1 [Cinnarizine] (compound 10 µM),0.86,0.22,1.3
COC(=O)N(C)c1c(N)nc(-c2nn(Cc3ccccc3F)c3ncccc23)nc1N [Riociguat] (compound 10 µM),-0.84,0.03,-0.56
CCCCc1ccc(NS(=O)(=O)c2ccc(F)cc2)cc1 (compound 10 µM),-3.59,-8.48,-10.2
O=C(O[C@@H]1C[C@@H]2C[C@H]3C[C@H](C1)N2CC3=O)c1c[nH]c2ccccc12 [Dolasetron] (compound 10 µM),-0.34,-0.11,-0.46
CCCCc1oc2ccc(NS(C)(=O)=O)cc2c1C(=O)c1ccc(OCCCN(CCCC)CCCC)cc1 [Dronedarone] (compound 10 µM),-3.7,-8.99,-9.98
CN1CCC(=C2c3ccccc3C=Cc3ccccc32)CC1 [Cyproheptadine (hydrochloride sesquihydrate)] (compound 10 µM),0.49,-0.96,-0.87
CN1CCC(=C2c3ccccc3CC(=O)c3sccc32)CC1 [Ketotifen (fumarate)] (compound 10 µM),0.55,-0.44,0.26
CN(C)C(=O)N[C@H]1CC[C@H](CCN2CCN(c3cccc(Cl)c3Cl)CC2)CC1 [Cariprazine (hydrochloride)] (compound 10 µM),0.26,-1.23,1.3
CCCNS(=O)(=O)Nc1ncnc(OCCOc2ncc(Br)cn2)c1-c1ccc(Br)cc1 [Macitentan] (compound 10 µM),0.32,0.71,-0.16
Cc1ccc(Sc2ccccc2N2CCNCC2)c(C)c1 [Vortioxetine (hydrobromide)] (compound 10 µM),-5.79,-11.4,-9.37
COc1ccc2c(c1OC)C(=O)O[C@@H]2[C@H]1c2c(cc3c(c2OC)OCO3)CCN1C [Noscapine] (compound 10 µM),0.49,0.12,0.47
CCOC(=O)c1ccc(-n2cc(Cc3cnc(OCC)nc3)c(=O)nc2SCc2ccc(F)cc2)cc1 (compound 10 µM),-3.26,-3.79,-4.85
C[C@@H](NCCCc1cccc(C(F)(F)F)c1)c1cccc2ccccc12 [Cinacalcet] (compound 10 µM),-5.01,-7.68,-6.21
C[C@@H](OC[C@@]1(c2ccccc2)CC[C@]2(CCC(=O)N2)CN1)c1cc(C(F)(F)F)cc(C(F)(F)F)c1 [Rolapitant] (compound 10 µM),-4.35,-3.8,-0.65
CC[C@H](C)[C@H](NC(=O)[C@H](Cc1ccc(O)cc1)NC(=O)[C@@H]1CCCN1C(=O)[C@@H](NC(=O)[C@@H](N)CCCCN)[C@@H](C)CC)C(=O)N[C@@H](CC(C)C)C(=O)O [Neuromedin N] (compound 10 µM),0.27,-0.01,-0.38
Cc1sc(C)c(C(=O)NC2(c3ccc(C(=O)O)cc3)CC2)c1Cc1ccc(C(F)(F)F)cc1 (compound 10 µM),-1.42,-0.58,0.73
CCCCCCn1c(O)c(N=NC(=O)c2ccccc2)c2ccccc21 (compound 10 µM),-2.97,-0.75,0.59
CCCN(CCN1CCN(c2ccccc2OC)CC1)C1CCc2ncsc2C1 (stereo not given) [ST-836 (hydrochloride)] (compound 10 µM),0.29,-0.62,0.1
COc1ccc(S(=O)(=O)Nc2c(C)cc(C)cc2C)cc1 (compound 10 µM),0.04,-0.37,-1.05
CC(C)NCC(O)c1ccc(O)c(O)c1 (stereo not given) [Isoprenaline (hydrochloride)] (compound 10 µM),0.63,2.74,1.65
CC(C)Cc1ccc([C@@H](C)C(=O)NS(C)(=O)=O)cc1 [Reparixin (L-lysine salt)] (compound 10 µM),-1.6,-1.46,-0.67
N[C@@H](COP(=O)(O)O)C(=O)O [O-Phospho-L-serine] (compound 10 µM),0.23,0.05,-0.66
